Assay results as given in the supplement of paper PMC13380429.

System: Vero E6 infected with SARS-CoV-2
Assay: inhibition of SARS-CoV-2 cytopathic effect; higher = more antiviral protection, active = above 15
Settings: 48 h

Measured: inhibition of SARS-CoV-2 cytopathic effect

O=C(NC1CCC1)c1ccc(C#Cc2cccc(F)c2)nc1
inactive: 1 nM 0.19% | 8.33 nM -1.61% | 100 nM -2.31% | 833.33 nM -1.49% | 10000 nM 2.23%

Cc1cc(C)c(N(Cc2ccccc2)S(=O)(=O)c2ccc(OCCNC(=O)c3cc4ccccc4o3)cc2)c(C(=O)NO)c1
inactive: 1 nM -0.99% | 8.33 nM 0.92% | 100 nM -1.74% | 833.33 nM -1.22% | 10000 nM -6.93%

Cc1ccc(/C(=C\CN2CCCC2)c2cccc(/C=C/C(=O)O)n2)cc1 [acrivastine]
inactive: 1 nM 0.5% | 8.33 nM -0.13% | 100 nM 0.75% | 833.33 nM 6.14% | 10000 nM 1.35%

O=C(O)c1cnn(-c2nc3cc(OC(F)(F)F)c(Cl)cc3[nH]2)c1
inactive: 1 nM 0.36% | 8.33 nM 1.44% | 100 nM 1.23% | 833.33 nM 1.43% | 10000 nM -0.28%

OCCNCCCOc1cccc(Cl)c1Cl
inactive: 1 nM 1.41% | 8.33 nM 0.45% | 100 nM 1.26% | 833.33 nM 0.42% | 10000 nM -19.6%

CC(C)Cc1ccc([C@@H](C)C(=O)NS(C)(=O)=O)cc1 [reparixin]
inactive: 1 nM 2.11% | 8.33 nM 3.05% | 100 nM 3.66% | 833.33 nM 0.65% | 10000 nM 4.19%

N#Cc1ccccc1-c1cc(-c2ccccn2)cn(-c2ccccc2)c1=O [Perampanel]
inactive: 1 nM 2.02% | 8.33 nM 0.93% | 100 nM 4.1% | 833.33 nM -0.14% | 10000 nM -5.2%

CCN1CCCC1CNC(=O)c1cc(S(=O)(=O)CC)c(N)cc1OC (stereo not given) [amisulpride]
inactive: 1 nM 2.43% | 8.33 nM -1.75% | 100 nM 0.45% | 833.33 nM -2.32% | 10000 nM -1.76%

CCNC(=O)[C@@H]1CCCN1C(=O)[C@H](CCCNC(=N)N)NC(=O)[C@H](CC(C)C)NC(=O)[C@@H](C)NC(=O)[C@H](Cc1ccc(O)cc1)NC(=O)[C@H](CO)NC(=O)[C@H](Cc1c[nH]c2ccccc12)NC(=O)[C@H](Cc1cnc[nH]1)NC(=O)[C@@H]1CCC(=O)N1 [alarelin]
inactive: 1 nM -0.73% | 8.33 nM -1.67% | 100 nM 0.97% | 833.33 nM 1.34% | 10000 nM -0.57%

CCCn1c(=O)[nH]c2nc(-c3ccc(S(=O)(=O)O)cc3)[nH]c2c1=O
inactive: 1 nM 0.98% | 8.33 nM -0.31% | 100 nM -0.83% | 833.33 nM 0.97% | 10000 nM 0.55%

CN(C)c1cccc(-c2c3c(=O)n(-c4ccccc4Cl)[nH]c3cc(=O)n2C)c1
inactive: 1 nM -1.01% | 8.33 nM 2.2% | 100 nM 0.39% | 833.33 nM -1.67% | 10000 nM 9.86%

COc1ccc(CN(CCN(C)C)c2ccccn2)cc1 [mepyramine]
inactive: 1 nM -3.35% | 8.33 nM -2.48% | 100 nM -1.11% | 833.33 nM 2.27% | 10000 nM 1.04%

COc1ccc(-c2coc3cc(O)ccc3c2=O)cc1 [formononetin]
inactive: 1 nM 0.45% | 8.33 nM 1.81% | 100 nM 1.27% | 833.33 nM -2.13% | 10000 nM -0.02%

CC1(C)Oc2ccc(C#N)cc2[C@H](N(Cc2ncc[nH]2)c2ccc(Cl)cc2)[C@H]1O
inactive: 1 nM 0.45% | 8.33 nM -1.34% | 100 nM 1.85% | 833.33 nM 2.7% | 10000 nM -1.77%

Cc1ncc(-c2ccnc(Nc3ccc(S(C)(=O)=O)cc3)n2)n1C(C)C
inactive: 1 nM 0.38% | 8.33 nM -1.83% | 100 nM -1.95% | 833.33 nM 6.02% | 10000 nM -2.7%

CO[C@H]1/C=C/O[C@@]2(C)Oc3c(C)c(O)c4c(O)c(c5c(nc6cc(C)ccn65)c4c3C2=O)NC(=O)/C(C)=C\C=C\[C@H](C)[C@H](O)[C@@H](C)[C@@H](O)[C@@H](C)[C@H](OC(C)=O)[C@@H]1C [rifaximin]
inactive: 1 nM 0.71% | 8.33 nM -2.16% | 100 nM -0.03% | 833.33 nM -3.72% | 10000 nM -3.3%

COC(=O)C1=C(C)NC(C)=C(C(=O)OC(C)C)[C@@H]1c1cccc2nonc12 [isradipine]
inactive: 1 nM 0.75% | 8.33 nM 2.79% | 100 nM 1.21% | 833.33 nM 2.05% | 10000 nM 1.88%
